Assay [1] is described as follows: reducers of endogenous Her2 protein level, primary screen, SKBR3 breast tumor cells, AlphaScreen, ATP viability (AID 461;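 active means Her2 level under about 52% in both replicate screens, with viability over 70% of control, limit read from the data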;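 on Her2 level: lower value means less Her2 protein in the cells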;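 on viability: percent of carrier control wells set as 100% viability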). The following applies: 18-24 h, measured here: SKBR3 viability, ATP luminescence, at 10 µM.
The target of assay [2] is Receptor tyrosine-protein kinase erbB-2 (Homo sapiens) (UniProt P04626). The description is as above. To be noted: 18-24 h, at 10 µM, stronger effect = lower value.
Receptor tyrosine-protein kinase erbB-2 (Homo sapiens), sequence (P04626 whole entry, looked up): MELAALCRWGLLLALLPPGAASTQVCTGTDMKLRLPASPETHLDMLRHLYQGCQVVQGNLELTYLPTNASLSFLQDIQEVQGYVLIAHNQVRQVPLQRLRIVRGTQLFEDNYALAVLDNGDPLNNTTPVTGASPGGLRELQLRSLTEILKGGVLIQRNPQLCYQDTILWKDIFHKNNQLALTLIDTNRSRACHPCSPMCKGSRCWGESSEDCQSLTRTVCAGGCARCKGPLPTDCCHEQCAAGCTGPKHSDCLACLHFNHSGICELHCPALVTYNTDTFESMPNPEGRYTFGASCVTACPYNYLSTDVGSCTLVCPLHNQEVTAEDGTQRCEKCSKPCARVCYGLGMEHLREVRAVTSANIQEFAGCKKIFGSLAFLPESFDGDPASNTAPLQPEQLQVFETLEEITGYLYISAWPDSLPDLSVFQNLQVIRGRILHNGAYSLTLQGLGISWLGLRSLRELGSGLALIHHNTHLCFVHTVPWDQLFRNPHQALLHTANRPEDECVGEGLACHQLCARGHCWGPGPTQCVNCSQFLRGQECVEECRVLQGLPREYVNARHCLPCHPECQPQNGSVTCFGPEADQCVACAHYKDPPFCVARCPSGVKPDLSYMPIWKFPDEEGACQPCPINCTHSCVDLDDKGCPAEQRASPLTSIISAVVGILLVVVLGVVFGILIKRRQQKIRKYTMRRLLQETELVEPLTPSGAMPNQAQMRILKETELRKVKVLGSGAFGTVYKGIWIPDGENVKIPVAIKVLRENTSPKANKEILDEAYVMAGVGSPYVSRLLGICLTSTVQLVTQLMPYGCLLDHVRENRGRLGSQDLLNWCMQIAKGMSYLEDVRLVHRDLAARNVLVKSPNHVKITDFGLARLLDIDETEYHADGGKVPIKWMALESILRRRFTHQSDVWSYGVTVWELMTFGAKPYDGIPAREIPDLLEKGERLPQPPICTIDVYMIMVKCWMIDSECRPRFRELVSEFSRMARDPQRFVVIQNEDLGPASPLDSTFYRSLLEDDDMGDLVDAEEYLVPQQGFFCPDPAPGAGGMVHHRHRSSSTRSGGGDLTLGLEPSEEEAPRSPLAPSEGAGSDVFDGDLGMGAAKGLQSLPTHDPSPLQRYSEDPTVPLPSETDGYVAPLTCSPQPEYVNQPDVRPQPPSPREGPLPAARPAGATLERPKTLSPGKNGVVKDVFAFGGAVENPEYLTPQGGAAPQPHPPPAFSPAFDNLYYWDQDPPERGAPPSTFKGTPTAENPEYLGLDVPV
Assay [3] can be described thus: SK-BR-3 cell growth inhibitors, pilot screen, 24 h, human (AID 572;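 active means viability at or below 10% of carrier control in both of two separate runs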;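 further: compound exposure lasted between 18 and 24 h rather than exactly 24 h; 100% = carrier-treated control wells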). The following applies: SK-BR-3 viability, CellTiter-Glo luminescence, at 10 µM, stronger effect = lower value.
Assay [4] in a line: HUVEC growth inhibition – cell-based, human, primary screen (AID 575;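 active means viability at or below 30% in both replicate assays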;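 further: 100% = median of untreated cell wells with 0.1% DMSO on each plate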). The following applies: HUVEC proliferation, CellTiter-Glo luminescence, 72 h; at 10 µM; stronger effect = lower value. A general note: In ATP-based viability assays light output follows the ATP content of the culture.
A short description of assay [5]: growth inhibitors of H69AR lung tumor, primary screen, human, duplicate replicates (AID 580;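 active means viability at or under a set limit in both replicates, limit being median viability minus 3 SD, cut at about 48% in these data, passing the limit was not always enough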;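 further: 100% = mean luminescence of untreated wells and 0% = no signal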). The following applies: H69AR lung tumor cells viability, ATP luminescence, 72 h; at 10 µM; stronger effect = lower value.
Assay [6] in a line: reversal of MRP1-mediated doxorubicin resistance, pilot screen, H69AR cells, doxorubicin co-treatment (AID 601;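 active means viability loss from added drug above about 55%, and viability with drug at most 40%, in both replicates, limit read from the data, passing the limit was not always enough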). The following applies: CellTiter-Glo, 72 h, at 10 µM; for differential viability (reversal): stronger effect = higher value.
Assay [7] is described as follows: 384-well plate pilot, post-Golgi transport modulator project, inhibition of yeast transport mutant growth (AID 636; in the data active means inhibition above about 31%). To be noted: absorbance 615 nm, about 18 h, stronger effect = higher value.
The nature of assay [8]: growth suppression of yeast trafficking mutant, preliminary HTS, modulators of trafficking downstream of Golgi apparatus project, 1536-format plate, OD 615 nm (AID 637; in the data active means inhibition above about 30%). To be noted: yeast transport mutant growth, absorbance 615 nm, 18 h; stronger effect = higher value.
Assay [9] can be described thus: OD615 S. cerevisiae growth inhibition, permissive medium, pilot counter-assay, permissive growth control for S. cerevisiae lifespan shortening project (AID 705). To be noted: OD615, 24 h, at 10 µM, stronger effect = higher value.
A short description of assay [10]: Restrictive medium S. cerevisiae growth inhibition, OD615, pilot screen of yeast lifespan reduction project, restrictive growth control (AID 706;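 active means growth inhibition above a set limit, 3 SD over mean compound inhibition, in both replicates, cut at about 43% in these data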;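 further: modified DeaD lifespan yeast strain shifted to restrictive glucose medium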). To be noted: OD615, 48 h, at 10 µM, stronger effect = higher value.
Assay [11] can be described thus: viability gain of MRP-1-high H69AR cells under doxorubicin, pilot screen, MRP-1 activator project, CellTiter-Glo, duplicate (AID 807;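 active means viability increase at or above a cutoff of the median across tested compounds plus 3 SD, cut at about 8.5% in these data, passing the limit was not always enough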;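 further: compound pretreatment 18-22 h then 72 h combined with doxorubicin; 0% = doxorubicin alone and 100% = vehicle without doxorubicin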). To be noted: H69AR viability with doxorubicin, CellTiter-Glo luminescence; at 10 µM; stronger effect = higher value.
Assay [12] is described as follows: growth suppression of beta-catenin knockout HCT116, pilot screen, human colon tumor cells (AID 823;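 active means cell viability at or below a set limit in both duplicate runs, the limit being the all-compound median minus 4 SD, cut at about 23% in these data, passing the limit was not always enough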;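 further: 0% = wells killed by 20 µM Hyamine and 100% = untreated DMSO cell wells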). To be noted: CellTiter-Glo, 60 h, at 10 µM, stronger effect = lower value.
Assay [13] in a line: growth suppression of PTEN-deleted HCT116, pilot screen, cell-based, HCT116 clonal line, CellTiter-Glo (AID 824;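 active means viability at or below 27.92% in each of two runs, the all-compound median minus 4 SD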;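 further: 0% = 20 µM Hyamine control and 100% = vehicle cell control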). To be noted: 60 h, at 10 µM, stronger effect = lower value.
The nature of assay [14]: inhibitors of the yeast RAM network, pilot screen, dse1pr::URA3 reporter, 5-FOA selection (AID 869;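 active means inhibition over a set limit, the all-compound mean plus 3 SD, in both replicate runs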;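 further: 0% = DMSO wells with no growth and 100% = 10 µM 1-NA-PP1 with full growth; RAM network block rescues cells from 5-FOA so hits raise OD615 growth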). To be noted: S. cerevisiae dse1pr::URA3 5-FOA growth, OD615, 2 d; at 10 µM; stronger effect = higher value; strain carries analog-sensitive mutant Cbk1 kinase.
Assay [15] in a line: RAM signaling pathway blockade in yeast – S. cerevisiae, Pdr1DBD-CYC8 efflux-inhibited sensitized strain, primary screen (AID 1298;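 active means RAM network inhibition above 8.4% in each of two replicates, 3 SD over the compound average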;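 further: 0% = DMSO untreated cells without growth and 100% = 10 µM 1-NA-PP1 full growth; higher means more yeast growth rescued from 5-FOA killing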). To be noted: S. cerevisiae cbk1-as DSE1-URA3 strain, 5-FOA growth OD615, 2 d; at 50 µM; stronger effect = higher value.
[16] abbreviates: H69AR cells + 2 uM doxorubicin, measured here: viability with 2 uM doxorubicin, stronger effect = lower value.
Where [17] appears, read: H69AR cells, compound alone cytotoxicity.

As a reminder, the viability is a read-out of living cells in per cent, often relative to untreated cells. What is called inhibition is the relative decrease from the control value, in per cent.

Molecules are shown by their SMILES. Results filed as inconclusive are left out. Activity calls are given as the source filed them.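 How the source made its calls, unless noted: active means growth inhibition above 25% in both replicates, a cutoff set 3 SD above the mean; inconclusive means above 25% in only one replicate; inactive means the rest.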

`CC(C)(C)SCCNC(=O)COc1ccccc1`: the viability in assay [1] is 112%; in assay [3], 112% (inactive); in assay [4], 88.4% (inactive); in assay [5], 96.8% (inactive); in [6] (setting [16]) it was 85%; in assay [6] (setting [17]), 96.8%. Besides, the viability in [12] is 95.7% (inactive); in assay [13] it was 96.6% (inactive). Besides, in assay [2], the Her2 level is 88.5% (inactive). In addition, the differential viability (reversal) in assay [6] (H69AR cells + 2 uM doxorubicin) is 11.8% (inactive). The inhibition in assay [7] is -6.22% (inactive); in assay [8], 4% (inactive); in [14] it was 1.81% (inactive). The values for the growth inhibition in assay [9] and in assay [10] were -2.07% (inactive) and 4.92% (inactive), respectively. Besides, the viability increase in [11] was 0.03% (inactive). Besides, the RAM network inhibition in [15] is 2.63% (inactive).
Consider `O=C(Nc1nncs1)c1ccccc1NS(=O)(=O)c1cccs1`, for which the viability in assay [1] is 99%; in assay [3] it was 99% (inactive); in assay [4] it was 95.3% (inactive); in assay [5] it was 90.2% (inactive); in assay [6] (setting [16]), 93.8%; in assay [6] (setting [17]), 90.2%. Also, the viability in assay [12] was 102% (inactive). For the same compound, the Her2 level in assay [2] is 110% (inactive). Besides, the differential viability (reversal) in [6] (H69AR cells + 2 uM doxorubicin) was -3.62% (inactive). The inhibition in assay [7] is -4.86% (inactive); in assay [8], -11.2% (inactive); in assay [14], 2.67% (inactive). Further, the growth inhibition in [9] is -20.1% (inactive); in [10], -10.1% (inactive). In assay [11], the viability increase was -1.16% (inactive). For the same compound, the RAM network inhibition in assay [15] was 4.37% (inactive).
With `COc1ccccc1N(CC(=O)Nc1cccnc1)S(C)(=O)=O`, the viability in assay [1] was 94.5%; in [3], 94.5% (inactive); in [4], 89.8% (inactive); in assay [5], 89.3% (inactive); in assay [6] (setting [16]), 87.8%; in assay [6] (setting [17]), 89.3%. In addition, the viability in assay [12] is 103% (inactive); in [13], 97.2% (inactive). In addition, the Her2 level in [2] is 108% (inactive). Besides, the differential viability (reversal) in [6] (H69AR cells + 2 uM doxorubicin) was 1.5% (inactive). Further, the values for the inhibition in assay [7], in [8] and in assay [14] were 0.81% (inactive), -3.28% (inactive) and 2.62% (inactive), respectively. Besides, the values for the growth inhibition in [9] and in assay [10] were -5.2% (inactive) and 13.5% (inactive), respectively. Further, the viability increase in assay [11] is -1.31% (inactive). In addition, the RAM network inhibition in assay [15] is 3.47% (inactive).
Regarding `CCCc1nnc2n1N=C(c1ccc(-c3cc(Cl)ccc3Cl)o1)CS2`, the viability in [1] was 108%; in assay [3] it was 108% (inactive); in [4], 97.1% (inactive); in [5] it was 89.2% (inactive); in assay [6] (setting [16]), 87.8%; in assay [6] (setting [17]) it was 89.2%. The viability in assay [12] was 97.8% (inactive). Also, the Her2 level in assay [2] was 94% (inactive). Also, the differential viability (reversal) in assay [6] (H69AR cells + 2 uM doxorubicin) is 1.35% (inactive). Further, the inhibition is -1.82% (inactive) in assay [7], 0% (inactive) in assay [8] and 1.36% (inactive) in assay [14]. Besides, the growth inhibition in assay [9] is -18.6% (inactive); in assay [10] it was 4.29% (inactive). In assay [11], the viability increase was -2.95% (inactive). The RAM network inhibition in [15] was 1.93% (inactive).
In the case of `Cn1ccnc1SCC(=O)Nc1ccc2ccccc2c1`, the viability in assay [1] was 96.5%; in assay [3], 96.5% (inactive); in [4], 91.5% (inactive); in [5], 105% (inactive); in [6] (setting [16]) it was 86.9%; in [6] (setting [17]) it was 105%. Further, in assay [12], the viability was 96.8% (inactive). Further, the Her2 level in assay [2] was 85.5% (inactive). Besides, the differential viability (reversal) in assay [6] (H69AR cells + 2 uM doxorubicin) was 17.8% (inactive). The inhibition in assay [7] was -4.38% (inactive); in assay [8] it was -4.92% (inactive); in assay [14] it was 1.69% (inactive). For the same compound, the growth inhibition in [9] was 2.36% (inactive); in assay [10] it was 3.36% (inactive). In [11], the viability increase is -2.68% (inactive). Further, the RAM network inhibition in assay [15] is 3.49% (inactive).

Source of the values: PubChem BioAssay.
